Test results from PubChem BioAssay.
“And” between values parts separate entries of the source, which are not always exact repeats. Equal values may be shown once. Records with an inconclusive call do not appear. The source made the active and inactive calls.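 The calls were made as follows, unless noted: active = thallium flux through the channel raised or lowered by more than 3 SD from vehicle-only wells, actives on both sides; inactive = the rest.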

Tests used:
[1] = GFP-Q80 aggregate reduction, neuronal-like cells, cell-based, NGF-treated PC12, GFPQ80 (AID 1614); conditions: PC12 NGF-treated GFP-polyQ80 inclusion reduction;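 also: lower means fewer inclusions and 0 means no inclusions at all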
[2] = viability loss in pontine glioma line – cell-based, SU-DIPG-XVII, MIPE5.0, CellTiter-Glo, qHTS, dose response (AID 1347060; cut-off not given, nearly all actives have AC50 up to about 26 µM); conditions: CellTiter-Glo ATP luminescence
[3] = viability loss in pontine glioma line – cell-based, SU-DIPG-XIII, MIPE4.0, CellTiter-Glo, qHTS, dose response (AID 1347061; cut-off not given, nearly all actives have AC50 up to about 37 µM;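 also: cells exposed to compound for 48 hours before readout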); conditions: CellTiter-Glo ATP luminescence
[4] = viability loss in pontine glioma line – cell-based, SU-DIPG-XXV, MIPE5.0, CellTiter-Glo, qHTS, dose response (AID 1347065; cut-off not given, nearly all actives have AC50 up to about 26 µM;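 also: cells exposed to compound for 48 hours before ATP readout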); conditions: CellTiter-Glo ATP luminescence
[5] = growth inhibition of DIPG cells – cell-based, MIPE4.0 library, CellTiter-Glo luminescence, qHTS (AID 1347066; cut-off not given, nearly all actives have AC50 up to about 30 µM;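 also: cells exposed to compound for 48 hours before readout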); conditions: SU-DIPG-VI viability, CellTiter-Glo ATP luminescence
[6] = JHH-DIPG-1 glioma cell viability, MIPE5.0 library, CellTiter-Glo luminescence, qHTS (AID 1347067; cut-off not given, nearly all actives have AC50 up to about 26 µM;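 also: cells exposed to compound for 48 hours before readout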); conditions: JHH-DIPG-1 glioma viability, CellTiter-Glo ATP luminescence
[7] = growth inhibition of DIPG cells – cell-based, MIPE5.0 library, qHTS (AID 1347068; cut-off not given, nearly all actives have IC50 up to about 30 µM); conditions: SU-DIPG-XXV viability
[8] = growth inhibition, single agent or in combination, cell-based, chromothripsis tumors, cisplatin or BGB combos (AID 1671449; in the data active = inhibition above about 80%;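 also: cells exposed for 96 hours; 0% = vehicle DMSO and 100% = killing by high DMSO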); conditions: LFS_MB_P medulloblastoma cells
[9] = growth inhibition, single agent and combos, cell-based, chromothripsis tumors, cisplatin or BGB combos (AID 1671450; in the data active = inhibition above about 80%;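 also: cells exposed to compound for four days; 0% = vehicle DMSO and 100% = cell killing by high DMSO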); conditions: HDN33 neuroblastoma cells, stronger effect = higher value
[10] = growth inhibition, single agents and combos, ICB984, cell-based, cisplatin or BGB combos, synergistic combos for chromothripsis tumors (AID 1671451; call rule not given here;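 also: cells exposed for 96 hours before readout; 0% = vehicle DMSO and 100% = killing by high DMSO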); conditions: ICB984 medulloblastoma cells, drug combinations, stronger effect = higher value
[11] = growth inhibition, single agents and combos, HTB85, cell-based, BGB or cisplatin IC20 combos, synergistic combos for chromothripsis tumors (AID 1671453; in the data active = inhibition above about 80%;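 also: cells exposed for 96 hours before readout; 0% = vehicle DMSO and 100% = high DMSO killing control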); conditions: HTB85 osteosarcoma cells, drug combinations, stronger effect = higher value
F380Y/beta1 = experiment: BK channel mutant inhibitors and activators – cell-based, U2OS BacMam, thallium flux, beta subunits, selectivity assay, profiling panel (AID 1259406); conditions: U2OS BacMam BK variants, at 30 µM;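 also: initial slope of Thallos dye fluorescence rise after thallium is added; log ratio against the mean of 0.3% DMSO vehicle wells on the same plate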
F380Y/beta4 = experiment: as above; conditions: U2OS BacMam BK variants, at 30 µM
R275C/beta4 = experiment: as above; conditions: U2OS BacMam BK variants, at 30 µM
R275C/Slo1WT/beta2 = experiment: as above; conditions: U2OS BacMam BK variants, at 30 µM
[12] = viability loss in pontine glioma line – cell-based, JHH-DIPG-1, MIPE4.0, CellTiter-Glo, qHTS, dose response (AID 1347062; cut-off not given, nearly all actives have AC50 up to about 27 µM); conditions: JHH-DIPG-1 viability, CellTiter-Glo ATP luminescence
[13] = viability loss in pontine glioma line – cell-based, SU-DIPG-IV, MIPE4.0, CellTiter-Glo, qHTS, dose response (AID 1347063; cut-off not given, nearly all actives have AC50 up to about 30 µM;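 also: compound exposure lasted 48 hours before the viability readout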); conditions: CellTiter-Glo ATP luminescence
[14] = viability loss in pontine glioma line – cell-based, SU-DIPG-XIII, MIPE5.0, CellTiter-Glo, qHTS, dose response (AID 1347064; cut-off not given, nearly all actives have AC50 up to about 23 µM); conditions: CellTiter-Glo ATP luminescence
[15] = biological target: ATP-dependent translocase ABCB1 (Homo sapiens) (UniProt P08183); experiment: P-glycoprotein substrate transport blockade – cell-based (AID 377; in the data active = fluorescence slope change above about 50%); conditions: MDR1-expressing cells, fluorescent substrate accumulation slope; stronger effect = higher value; concentration not given here
Sequence of ATP-dependent translocase ABCB1 (Homo sapiens) (P08183 whole entry, looked up): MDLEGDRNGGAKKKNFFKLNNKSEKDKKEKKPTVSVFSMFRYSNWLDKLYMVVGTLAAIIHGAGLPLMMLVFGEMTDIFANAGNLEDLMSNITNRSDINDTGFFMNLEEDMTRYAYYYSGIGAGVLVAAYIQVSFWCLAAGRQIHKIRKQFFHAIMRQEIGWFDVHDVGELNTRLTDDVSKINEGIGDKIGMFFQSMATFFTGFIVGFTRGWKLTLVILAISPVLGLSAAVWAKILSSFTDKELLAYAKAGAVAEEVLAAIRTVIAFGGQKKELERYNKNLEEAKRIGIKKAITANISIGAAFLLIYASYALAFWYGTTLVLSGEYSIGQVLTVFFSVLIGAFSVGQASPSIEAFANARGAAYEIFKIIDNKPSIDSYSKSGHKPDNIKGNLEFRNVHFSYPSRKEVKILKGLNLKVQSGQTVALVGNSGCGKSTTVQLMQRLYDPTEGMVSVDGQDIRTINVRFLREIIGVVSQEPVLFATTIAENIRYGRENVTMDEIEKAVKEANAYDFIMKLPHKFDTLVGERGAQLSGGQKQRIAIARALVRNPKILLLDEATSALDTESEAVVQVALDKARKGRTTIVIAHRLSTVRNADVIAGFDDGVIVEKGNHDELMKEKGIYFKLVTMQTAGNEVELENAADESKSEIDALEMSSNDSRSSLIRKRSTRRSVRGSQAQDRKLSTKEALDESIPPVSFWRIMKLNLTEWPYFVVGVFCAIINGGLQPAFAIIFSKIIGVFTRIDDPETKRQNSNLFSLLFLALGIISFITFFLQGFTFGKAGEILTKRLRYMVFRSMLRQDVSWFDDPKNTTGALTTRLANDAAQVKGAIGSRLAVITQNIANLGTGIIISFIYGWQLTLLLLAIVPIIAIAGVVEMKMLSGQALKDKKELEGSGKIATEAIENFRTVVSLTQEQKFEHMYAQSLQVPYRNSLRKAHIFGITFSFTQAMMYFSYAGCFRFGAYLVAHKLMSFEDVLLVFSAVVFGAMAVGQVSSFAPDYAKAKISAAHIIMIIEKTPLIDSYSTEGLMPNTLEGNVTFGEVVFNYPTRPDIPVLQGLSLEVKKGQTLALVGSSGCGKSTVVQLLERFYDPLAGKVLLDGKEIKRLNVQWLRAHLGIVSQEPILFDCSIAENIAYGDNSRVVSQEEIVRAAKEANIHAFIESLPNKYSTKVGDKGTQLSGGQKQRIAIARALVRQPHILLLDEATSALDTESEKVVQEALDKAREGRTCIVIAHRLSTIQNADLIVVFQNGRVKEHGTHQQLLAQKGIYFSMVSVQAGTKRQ

[16] = tested on: Aerobactin synthetase IucA (Klebsiella pneumoniae); experiment: inhibition of K. pneumoniae IucA enzyme – biochemical, Tocris library, absorbance (AID 1345561; call rule not given here;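 also: 100% = enzyme without compound and 0% = no enzyme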); conditions: purified IucA enzyme assay, absorbance (OD) read-out; stronger effect = lower value;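 tested at 8 µM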

## CCCC(CCC)C(=O)O
[1]
  inclusion score: 2
[2]
  outcome: inactive
[3]
  outcome: inactive
[4]
  outcome: inactive
[5]
  outcome: inactive
[6]
  outcome: inactive
[7]
  outcome: inactive
[8]; at 0.5 µM, stronger effect = higher value
  inhibition: -13.2% (inactive) and -3.77% (inactive)
[8]; measured here: combination with BGB IC20, at 0.005 µM
  inhibition: -6.05% and -4.21%
[8]; measured here: combination with BGB IC40, at 0.005 µM
  inhibition: -31.2% and 0.129%
[8]; measured here: combination with BGB IC40, at 0.05 µM
  inhibition: -32.2% and 12.9%
[8]; measured here: combination with cisplatin, at 0.5 µM, stronger effect = higher value
  inhibition: -39.1% and -9.89%
[8]; measured here: combination with cisplatin, at 5 µM, stronger effect = higher value
  inhibition: -24.7% and -24.2%
[9]; BGB combo, at 5 µM
  inhibition: -30.6% and 8.86%
[9]; at 0.5 µM
  inhibition: -23.5% (inactive) and 13.8% (inactive)
[9]; cisplatin combo, at 5 µM
  inhibition: -2.31% and 15.6%
[9]; measured here: with BGB IC20 combination, at 0.5 µM
  inhibition: -33% and 14.7%
[9]; measured here: with cisplatin IC20 combination, at 0.5 µM
  inhibition: 0.437% and 10.4%
[9]; single agent, at 5 µM
  inhibition: -20.1% and 11%
[10]; BGB IC20 combo, at 0.005 µM
  inhibition: -9.77% and 11.3%
[10]; BGB IC40 combo, at 0.005 µM
  inhibition: -20.4% and -26.6%
[10]; BGB IC40 combo, at 0.05 µM
  inhibition: -15.7% and -0.427%
[10]; at 0.5 µM
  inhibition: -27.6% (inactive) and -12.8% (inactive)
[10]; cisplatin combo, at 0.05 µM
  inhibition: -18.9% and -4.04%
[10]; cisplatin combo, at 0.5 µM
  inhibition: -35.6% and -3.79%
[10]; cisplatin combo, at 5 µM
  inhibition: -25.9% and 4.77%
[10]; measured here: 5 uM single agent, at 5 µM
  inhibition: -29.5% and -2.64%
[11]; at 0.5 µM
  inhibition: -8.02% (inactive) and 3.4% (inactive)
[11]; measured here: with BGB IC20, at 0.5 µM
  inhibition: -18.9% and -3.5%
[11]; measured here: with BGB IC20, at 5 µM
  inhibition: 53.9% and 3.4%
[11]; measured here: with cisplatin IC20, at 0.5 µM
  inhibition: -4.12% and 2.48%
[11]; measured here: with cisplatin IC20, at 5 µM
  inhibition: -47.8% and -2.5%
[11]; single agent, at 5 µM
  inhibition: -17.1% and 13.4%
F380Y/beta1
  log fold change Tl+ flux: -0.0195 (inactive)
F380Y/beta4
  log fold change Tl+ flux: 0.0134 (inactive)
R275C/beta4
  log fold change Tl+ flux: 0.0354 (inactive)
R275C/Slo1WT/beta2
  log fold change Tl+ flux: -0.0422 (inactive)

## CC(C)(C)NCC(O)c1ccc(O)c(CO)c1 (configuration not stated)
[1]
  inclusion score: 2
[2]
  outcome: inactive
[3]
  outcome: inactive
[12]
  outcome: inactive
[13]
  outcome: inactive
[14]
  outcome: inactive
[4]
  outcome: inactive
[5]
  outcome: inactive
[6]
  outcome: inactive
[7]
  outcome: inactive

## CNCCCN1c2ccccc2CCc2ccccc21
F380Y/beta1
  log fold change Tl+ flux: 0.022 (inactive)
F380Y/beta4
  log fold change Tl+ flux: 0.144 (active)
R275C/beta4
  log fold change Tl+ flux: 0.123 (inactive)
R275C/Slo1WT/beta2
  log fold change Tl+ flux: -0.0879 (inactive)

## CC(C)NCC(O)COc1cccc2[nH]ccc12 (configuration not stated)
[15]
  fluorescence slope change: 68.5% (active)
[1]
  inclusion score: 2
[16]
  remaining activity: 101% (inactive)
F380Y/beta1
  log fold change Tl+ flux: 0.0264 (inactive)
F380Y/beta4
  log fold change Tl+ flux: 0.000781 (inactive)
R275C/beta4
  log fold change Tl+ flux: -0.00429 (inactive)
R275C/Slo1WT/beta2
  log fold change Tl+ flux: 0.017 (inactive)

## CN1C(=O)CC[C@H]1c1cccnc1
[15]
  fluorescence slope change: 94.5% (active)
[1]
  inclusion score: 2

## CN1CCN(C2=Nc3cc(Cl)ccc3Nc3ccccc32)CC1
[16]
  remaining activity: 121% (inactive)
[12]
  outcome: inactive
[13]
  outcome: inactive
[4]
  AC50: 13.2 µM (active)
[5]
  outcome: inactive
[7]
  outcome: inactive
F380Y/beta1
  log fold change Tl+ flux: 0.177 (active)
F380Y/beta4
  log fold change Tl+ flux: 0.214 (active)
R275C/beta4
  log fold change Tl+ flux: 0.137 (active)
R275C/Slo1WT/beta2
  log fold change Tl+ flux: 0.0195 (inactive)

## CN/C(=C\[N+](=O)[O-])NCCSCc1ccc(CN(C)C)o1
[15]
  fluorescence slope change: 105% (active)
[1]
  inclusion score: 2
F380Y/beta1
  log fold change Tl+ flux: -0.0094 (inactive)
F380Y/beta4
  log fold change Tl+ flux: 0.0499 (inactive)
R275C/beta4
  log fold change Tl+ flux: -0.0213 (inactive)
R275C/Slo1WT/beta2
  log fold change Tl+ flux: -0.015 (inactive)

## COc1ccccc1N1CCN(CCCCNC(=O)c2ccc(-c3ccc(C(C)=O)cc3)cc2)CC1
[16]
  remaining activity: 111% (inactive)
